Test [1] in a line: AP1 Signaling Pathway (AID 357; active means well fitted curve in either direction with a large enough effect, not every such curve was filed as active; further: on the % scale 0 is the no-effect control and ±100 the full control effect). The note with it: ME-180 AP-1-bla reporter, EGF-induced, beta-lactamase ratio, 5 h; at 7.69 µM (top of the series) unless noted. In a few lines: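 A ratiometric CCF4 readout (405 nm excitation; 460 and 530 nm emission) quantified AP-1-driven beta-lactamase in ME-180 cells after 5 h with compound and EC50 EGF; AC50 values were derived for activators and inhibitors.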

Test [2] deals with Cytochrome P450 1A2 (Homo sapiens) (UniProt P05177). In words: p450-cyp1a2 (AID 410; calls by dose curve; further: potency means the concentration at half of the fitted maximal effect). A digest of the protocol: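 Luminescent readout of luciferin formed from Luciferin-ME by human CYP1A2; data normalized against complete inhibition by 57 uM furafylline. Enzyme 20nM, substrate 100uM at Km, 100mM KPO4 buffer, 60 min reaction at room temperature.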
Test [3] is described as follows: NFAT Signaling Pathway (AID 444; active means well fitted curve in either direction with a large enough effect, not every such curve was filed as active;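 further: carbachol stimulus at about its EC50 of 1 µM final; on the % scale 0 is the no-effect control and ±100 the full control effect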). The note with it: Jurkat NFAT-bla M1, carbachol, beta-lactamase ratio, 5 h; at 7.69 µM (top of the series) unless noted. In a few lines: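 Read-out: CCF4 FRET ratio (460 nm/530 nm) after 1 h RT dye loading, used for %activity and AC50 from titration series. Cells: Jurkat NFAT-β-lactamase/M1 line, treated with compound plus 1 uM carbachol for 5 h, 37 °C.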

Test [4] in a line: Stat Signaling Pathway (AID 446; active means well fitted curve in either direction with a large enough effect, not every such curve was filed as active;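 further: ME-180 cervical cancer cells given 40 pM IL-6 alongside compound; SIE-controlled beta-lactamase reporter measured as 460/530 nm FRET emission ratio; on the % scale 0 is the no-effect control and ±100 the full control effect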). The following applies: ME-180 SIE beta-lactamase reporter, IL-6 stimulated, 5 h; at 7.69 µM (top of the series) unless noted. In a few lines:
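IL-6/STAT signaling read in ME-180 cells via an SIE beta-lactamase reporter. Stimulus was 40 pM IL-6 (its AC50) for 5 hrs, so both activation and inhibition register.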

Test [5] has as its target Glucocorticoid receptor (Homo sapiens) (UniProt P04150). Briefly: GR-GFP Redistribution (AID 450;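 active means compounds whose dose series gives a full or clear partial fitted curve of increased nuclear translocation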; further: potency means the concentration at half of the fitted maximal effect). The following applies: U2OS GR-GFP nuclear translocation, laser cytometry, 2 h.
Test [6] has the same target. In words: GR-EFC Redistribution (AID 451; calls by dose curve; further: potency means the concentration at half of the fitted maximal effect). The note with it: CHO-K1 GR-EFC translocation, beta-gal luminescence, 2 h. A digest of the protocol:
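Translocation of GR-ED fusion to nuclear EA restores b-gal, read by luminescence after 1 h room-temperature detection. Engineered CHO-K1 biosensor cells, 1,000/well, exposed 2 h at 37 C to titrations up to 46 uM final.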

For test [7], the target named is Mitogen-activated protein kinase 10 (Mus musculus) (UniProt Q61831). Briefly: JNK3 AlphaScreen Assay (AID 530; active means well fitted curve in either direction with a large enough effect, not every such curve was filed as active;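 further: kinase came from lysate of stimulated human HepG2 cells; signal reports phosphorylation of biotinylated GST-cJun 1-79 at Ser73 with 10 µM ATP; on the % scale 0 is the no-effect control and ±100 the full control effect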). A digest of the protocol:
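Compound titrations were preincubated 15 minutes at room temperature with substrate, antibody and pre-activated JNK3-containing HepG2 lysate. Reactions were started with 10 uM ATP and stopped with EDTA-containing bead buffer for AlphaScreen detection.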
Background: In Alpha technology, singlet oxygen from a donor bead excites a nearby acceptor bead.

The target of test [8] is Cytochrome P450 3A4 (Homo sapiens) (UniProt P08684). In words: qHTS Assay for Inhibitors and Substrates of Cytochrome P450 3A4 (AID 884). Further: potency means the concentration at half of the fitted maximal effect; nearly all actives have a fitted effect of over 50% in size. A digest of the protocol: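 20 nM human CYP3A4 with 25 uM Luciferin-PPXE (at KM) in 200 mM KPO4, preincubated 10 min with compound; NADPH regeneration started a 60 min RT reaction. Luciferin detected by luminescence, normalized to 57 uM ketoconazole as full inhibition.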
On the technique in general: In qHTS, concentration-response curves come from the screen itself.

For test [9] the target is unchanged. In words: qHTS Assay for Activators of Cytochrome P450 3A4 (AID 885). Further: nearly all actives have a fitted effect of over 65% in size. In a few lines:
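Quantitative HTS format: compounds preincubated with 20nM human CYP3A4 and Luciferin-PPXE substrate at KM, reaction started by NADPH regeneration, stopped after 60 min, luciferase luminescence read 20 min later.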

Test [10] has as its target Cytochrome P450 2C19 (Homo sapiens) (UniProt P33261). In words: qHTS Assay for Inhibitors and Substrates of Cytochrome P450 2C19 (AID 899). Further: potency means the concentration at half of the fitted maximal effect; nearly all actives have a fitted effect of over 60% in size. In a few lines:
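Luminescence readout of luciferin formed from 10uM Luciferin-H EGE (KM level) by 5 nM CYP2C19 in 50mM KPO4. 60 min NADPH-driven reaction at 37C after 10 min compound preincubation; data scaled to 57uM ketoconazole inhibition.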

Test [11] addresses Dual specificity protein kinase CLK4 (Homo sapiens) (UniProt Q9HAZ1). Briefly: qHTS Assay for Inhibitors of CDC-like Kinase 4 (Kinase-Glo Assay) (AID 1770). Further: nearly all actives have a fitted effect of over 65% in size. Further: potency means the concentration at half of the fitted maximal effect. A digest of the protocol:
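Readout: Kinase-Glo luminescence from ATP left after a 4.5 h room-temperature reaction of 25 nM Clk4 with 100 uM RS peptide and 1 uM ATP (final). Buffer: 25 mM Tris pH 7.5, 10 mM MgCl2.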

Test [12] has the same target. In words: qHTS Assay for Inhibitors of CDC-like Kinase 4 (ADP-Glo Assay) (AID 1771). Further: nearly all actives have a fitted effect of over 70% in size. Further: potency means the concentration at half of the fitted maximal effect. A digest of the protocol: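 Luminescence from ADP-Glo reports ADP produced by 25 nM Clk4 acting on 100 uM RS repeat peptide with 1 uM ATP over 1 hr at room temperature; residual ATP is depleted before ADP is converted to ATP for detection.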
For test [13] the target is unchanged. Briefly: qHTS Assay for Inhibitors of CDC-like Kinase 4 (ADP-FP Assay) (AID 1795). Further: nearly all actives have a fitted effect of over 60% in size. Further: potency means the concentration at half of the fitted maximal effect. A digest of the protocol: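 FP readout: Orange Transcreener ADP2 tracer (4 nM) plus ADP antibody, read after 30 min at room temperature. Kinase step: 6.25 nM Clk4, 100 uM RS peptide, 1 uM ATP, pH 7.5, 1 h.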
Test [14] addresses Ubiquitin carboxyl-terminal hydrolase 1 (Homo sapiens) (UniProt O94782). In words: Inhibitors of USP1/UAF1: Pilot qHTS (AID 504865). Further: nearly all actives have a fitted effect of over 35% in size. Further: potency means the concentration at half of the fitted maximal effect. A digest of the protocol: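 1nM USP1/UAF1 + cpd, 15 min RT; start w/ Ub-Rho 150nM final; kinetic FL 480/540 nm, 6 reads q60 s. Buffer 50mM HEPES pH 7.8, 0.5mM EDTA, 1mM TCEP, 0.01% Tween-20, 0.1 mg/ml BSA.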
The nature of test [15]: Primary qHTS for small molecule stabilizers of the endoplasmic reticulum resident proteome: Secreted ER Calcium Modulated Protein (SERCaMP) assay (AID 1508630). Further: on the % scale 0 is the no-effect control and ±100 the full control effect. A digest of the protocol: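 GLuc-SERCaMP-expressing SH-SY5Y cells, pretreated 16 h with compound, are challenged with thapsigargin to empty ER calcium stores; after 4 h, coelenterazine is added directly to the medium and luminescence is imaged.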

Test [16] addresses Lysosomal acid glucosylceramidase (Homo sapiens) (UniProt P04062). Briefly: Glucocerebrosidase-p2 (AID 348; in the data active means potency below about 10 µM; further: potency means the concentration at half of the fitted maximal effect). The note with it: purified GBA, blue fluorogenic substrate, 40 min. In a few lines: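 Compounds titrated from 0.6 nM upwards against 0.2 nM enzyme in pH 5.9 citric acid/KH2PO4, taurocholate, tween-20; blue fluorogenic substrate 80 uM, 40 min room temperature, stopped and read Ex 365/Em 440 for AC50.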

Test [17] deals with 3',5'-cyclic-AMP phosphodiesterase 4B (Homo sapiens) (UniProt Q07343). In words: qHTS Assay for Inhibitors of PDE-IV (AID 607; active means well fitted activation curve with a large enough effect in the main read-out, with a control signal flat, not every such curve was filed as active; further: % of control where 0% means no effect). In a few lines:
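Live HEK293 cells with a modified cyclic nucleotide-gated (CNG) channel report intracellular cAMP via membrane-potential dye fluorescence (ex 535/em 590 nm). Endogenous PDE-IV was targeted. Compounds were tested at up to 22.9 uM final; RO 20-1724 100 uM served as control.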

The target of test [18] is Cytochrome P450 2C9 (Homo sapiens) (UniProt P11712). Briefly: qHTS Assay for Inhibitors and Substrates of Cytochrome P450 2C9 (AID 883). Further: potency means the concentration at half of the fitted maximal effect; nearly all actives have a fitted effect of over 60% in size. In a few lines:
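Luminescent read-out of deoxyluciferin hydroxylation, normalized to 57uM sulphaphenazole (AC100). Reaction: 10nM enzyme, 100uM Luciferin-H (equal to KM), 25mM KPO4, 10 min compound preincubation, then 60 min with NADPH regeneration, both at 37C.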

Test [19] is described as follows: qHTS Assay for Identification of Small Molecule Agonists for Hypoxia Response Element Signaling Pathway (AID 914; active means well fitted activation curve with a large enough effect in the signal ratio, with a control signal flat, not every such curve was filed as active; the % refers to the signal ratio; further: potency means the concentration at half of the fitted maximal effect). The note with it: ME-180 (cervical carcinoma) HRE-bla reporter, beta-lactamase ratio, CoCl2, 17 h; activation: active compounds read high. In a few lines:
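Positive modulation of EC50 CoCl2-induced hypoxia response element signaling is measured in ME-180 cells with a beta-lactamase reporter. Compounds are titrated, incubation runs 17 hours, and %Activity derives from the blue/green ratio.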

A number with no mark means an inactive call. Inconclusive results are not listed. The source made the active and inactive calls. Unless noted, the call rests on the fitted dose curve; in most records, active means well fitted curve in the direction sought with a large enough effect; inconclusive means small, poorly fitted or top-dose-only effect, or another doubt; inactive means no such curve, though single readings can be large; an effect the other way counts as inactive or inconclusive. A value given as a limit tells only on which side of the number the result lay.

Cytochrome P450 1A2 (Homo sapiens), sequence (P05177 whole entry, looked up): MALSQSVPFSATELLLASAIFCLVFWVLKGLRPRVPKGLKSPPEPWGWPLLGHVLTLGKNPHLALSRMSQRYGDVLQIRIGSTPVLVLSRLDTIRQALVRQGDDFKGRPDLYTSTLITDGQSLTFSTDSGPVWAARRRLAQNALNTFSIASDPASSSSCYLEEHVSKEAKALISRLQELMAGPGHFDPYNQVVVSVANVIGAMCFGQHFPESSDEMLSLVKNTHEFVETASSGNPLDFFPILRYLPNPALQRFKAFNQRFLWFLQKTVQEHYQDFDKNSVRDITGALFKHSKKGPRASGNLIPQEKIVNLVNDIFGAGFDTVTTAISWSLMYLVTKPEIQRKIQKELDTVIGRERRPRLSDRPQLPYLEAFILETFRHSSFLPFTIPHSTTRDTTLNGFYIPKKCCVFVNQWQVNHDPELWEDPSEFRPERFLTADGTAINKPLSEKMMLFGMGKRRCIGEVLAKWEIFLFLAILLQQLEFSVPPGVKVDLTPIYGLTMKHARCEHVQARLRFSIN
Lysosomal acid glucosylceramidase (Homo sapiens), sequence (P04062 whole entry, looked up): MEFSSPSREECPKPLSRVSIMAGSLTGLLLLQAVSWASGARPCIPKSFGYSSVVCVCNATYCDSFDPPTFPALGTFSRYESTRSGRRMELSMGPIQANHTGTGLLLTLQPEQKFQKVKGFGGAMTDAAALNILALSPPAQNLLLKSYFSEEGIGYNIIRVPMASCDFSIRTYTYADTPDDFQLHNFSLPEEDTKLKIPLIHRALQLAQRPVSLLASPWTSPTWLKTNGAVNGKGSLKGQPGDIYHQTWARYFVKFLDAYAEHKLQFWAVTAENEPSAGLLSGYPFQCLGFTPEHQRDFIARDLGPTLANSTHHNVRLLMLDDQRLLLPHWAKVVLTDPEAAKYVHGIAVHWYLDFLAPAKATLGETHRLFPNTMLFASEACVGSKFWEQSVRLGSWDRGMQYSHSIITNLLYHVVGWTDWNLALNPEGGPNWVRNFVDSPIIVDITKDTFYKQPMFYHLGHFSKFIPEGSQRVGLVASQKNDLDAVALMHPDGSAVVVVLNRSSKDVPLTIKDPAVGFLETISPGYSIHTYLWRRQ
Dual specificity protein kinase CLK4 (Homo sapiens), sequence (Q9HAZ1 whole entry, looked up): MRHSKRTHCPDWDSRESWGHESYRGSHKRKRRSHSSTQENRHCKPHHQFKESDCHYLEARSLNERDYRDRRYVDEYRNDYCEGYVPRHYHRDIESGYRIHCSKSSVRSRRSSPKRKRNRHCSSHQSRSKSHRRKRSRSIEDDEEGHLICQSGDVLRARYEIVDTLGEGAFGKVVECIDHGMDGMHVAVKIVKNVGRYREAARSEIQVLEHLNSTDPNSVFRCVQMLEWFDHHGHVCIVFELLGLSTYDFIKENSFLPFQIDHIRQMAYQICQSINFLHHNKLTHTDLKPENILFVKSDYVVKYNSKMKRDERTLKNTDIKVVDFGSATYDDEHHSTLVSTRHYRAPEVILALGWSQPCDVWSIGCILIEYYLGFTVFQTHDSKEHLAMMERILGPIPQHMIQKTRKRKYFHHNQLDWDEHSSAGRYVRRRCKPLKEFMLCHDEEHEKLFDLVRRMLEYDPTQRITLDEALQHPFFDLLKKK
3',5'-cyclic-AMP phosphodiesterase 4B (Homo sapiens), sequence (Q07343 whole entry, looked up): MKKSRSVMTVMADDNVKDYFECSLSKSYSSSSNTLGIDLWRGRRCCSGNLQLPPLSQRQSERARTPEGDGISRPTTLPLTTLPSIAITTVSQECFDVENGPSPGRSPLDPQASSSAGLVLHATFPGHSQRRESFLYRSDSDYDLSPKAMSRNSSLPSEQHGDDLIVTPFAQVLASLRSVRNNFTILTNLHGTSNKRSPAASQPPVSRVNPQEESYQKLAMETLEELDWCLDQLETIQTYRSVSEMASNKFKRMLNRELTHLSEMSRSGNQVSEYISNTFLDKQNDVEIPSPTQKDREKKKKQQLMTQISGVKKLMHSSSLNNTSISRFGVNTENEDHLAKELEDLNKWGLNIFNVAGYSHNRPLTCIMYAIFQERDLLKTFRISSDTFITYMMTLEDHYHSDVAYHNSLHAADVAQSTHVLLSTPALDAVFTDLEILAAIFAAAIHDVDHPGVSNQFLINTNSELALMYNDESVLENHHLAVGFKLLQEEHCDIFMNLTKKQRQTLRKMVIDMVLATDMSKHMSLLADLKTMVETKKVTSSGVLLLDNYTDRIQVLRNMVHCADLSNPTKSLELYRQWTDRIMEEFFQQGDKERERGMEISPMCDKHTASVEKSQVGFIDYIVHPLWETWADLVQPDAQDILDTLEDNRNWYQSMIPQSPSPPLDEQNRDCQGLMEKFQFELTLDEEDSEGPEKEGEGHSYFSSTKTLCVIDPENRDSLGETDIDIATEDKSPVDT
Ubiquitin carboxyl-terminal hydrolase 1 (Homo sapiens), sequence (O94782 whole entry, looked up): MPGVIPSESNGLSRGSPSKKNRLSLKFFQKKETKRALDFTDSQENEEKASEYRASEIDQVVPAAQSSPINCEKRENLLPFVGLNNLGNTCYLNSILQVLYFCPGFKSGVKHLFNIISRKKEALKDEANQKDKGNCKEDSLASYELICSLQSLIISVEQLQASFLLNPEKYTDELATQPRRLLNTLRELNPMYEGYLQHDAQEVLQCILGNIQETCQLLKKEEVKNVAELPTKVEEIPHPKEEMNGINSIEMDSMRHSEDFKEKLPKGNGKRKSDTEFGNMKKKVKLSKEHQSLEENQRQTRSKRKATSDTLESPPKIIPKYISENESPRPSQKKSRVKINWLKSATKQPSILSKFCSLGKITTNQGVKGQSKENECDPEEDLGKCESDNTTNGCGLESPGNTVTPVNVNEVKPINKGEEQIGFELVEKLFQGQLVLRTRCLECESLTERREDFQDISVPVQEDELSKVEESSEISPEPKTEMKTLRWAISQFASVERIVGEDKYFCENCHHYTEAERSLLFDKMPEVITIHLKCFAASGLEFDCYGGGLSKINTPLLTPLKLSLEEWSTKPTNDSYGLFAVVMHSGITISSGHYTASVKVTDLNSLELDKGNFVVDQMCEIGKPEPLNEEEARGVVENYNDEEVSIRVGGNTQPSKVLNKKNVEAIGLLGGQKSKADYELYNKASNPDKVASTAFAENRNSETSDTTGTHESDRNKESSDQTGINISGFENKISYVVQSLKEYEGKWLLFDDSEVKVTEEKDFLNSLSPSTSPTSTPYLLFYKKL
Glucocorticoid receptor (Homo sapiens), sequence (P04150 whole entry, looked up): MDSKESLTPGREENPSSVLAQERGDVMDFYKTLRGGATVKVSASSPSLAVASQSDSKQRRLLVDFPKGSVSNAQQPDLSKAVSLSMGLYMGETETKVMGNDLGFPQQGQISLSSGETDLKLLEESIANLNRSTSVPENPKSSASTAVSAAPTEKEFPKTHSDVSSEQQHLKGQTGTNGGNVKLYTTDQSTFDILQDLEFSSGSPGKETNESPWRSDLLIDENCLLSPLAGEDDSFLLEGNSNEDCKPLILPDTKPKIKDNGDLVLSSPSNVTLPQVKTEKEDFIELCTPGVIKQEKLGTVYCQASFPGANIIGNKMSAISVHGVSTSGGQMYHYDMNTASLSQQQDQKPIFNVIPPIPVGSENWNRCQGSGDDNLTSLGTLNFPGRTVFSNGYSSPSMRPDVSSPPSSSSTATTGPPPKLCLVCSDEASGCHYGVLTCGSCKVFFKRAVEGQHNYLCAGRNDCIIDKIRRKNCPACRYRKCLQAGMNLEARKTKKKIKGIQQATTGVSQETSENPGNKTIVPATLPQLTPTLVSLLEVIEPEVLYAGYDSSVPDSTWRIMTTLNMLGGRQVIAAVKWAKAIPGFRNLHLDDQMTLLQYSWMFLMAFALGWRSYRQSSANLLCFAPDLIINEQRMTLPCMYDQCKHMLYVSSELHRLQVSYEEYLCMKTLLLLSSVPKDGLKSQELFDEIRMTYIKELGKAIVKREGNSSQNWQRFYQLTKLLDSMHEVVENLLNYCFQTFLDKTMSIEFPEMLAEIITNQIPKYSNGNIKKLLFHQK
Cytochrome P450 3A4 (Homo sapiens), sequence (P08684 whole entry, looked up): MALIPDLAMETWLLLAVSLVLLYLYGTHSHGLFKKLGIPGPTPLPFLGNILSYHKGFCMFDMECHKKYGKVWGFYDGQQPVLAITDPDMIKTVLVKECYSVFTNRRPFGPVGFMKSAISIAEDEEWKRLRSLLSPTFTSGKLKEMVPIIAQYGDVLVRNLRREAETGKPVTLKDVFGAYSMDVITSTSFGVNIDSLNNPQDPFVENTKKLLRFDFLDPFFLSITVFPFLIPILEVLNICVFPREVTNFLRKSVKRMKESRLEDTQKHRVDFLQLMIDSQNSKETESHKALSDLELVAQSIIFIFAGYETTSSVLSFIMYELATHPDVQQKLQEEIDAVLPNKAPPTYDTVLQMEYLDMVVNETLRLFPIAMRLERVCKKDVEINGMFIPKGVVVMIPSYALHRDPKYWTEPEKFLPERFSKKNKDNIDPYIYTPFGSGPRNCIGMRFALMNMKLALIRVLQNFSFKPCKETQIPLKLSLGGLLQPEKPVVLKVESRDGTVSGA
Cytochrome P450 2C19 (Homo sapiens), sequence (P33261 whole entry, looked up): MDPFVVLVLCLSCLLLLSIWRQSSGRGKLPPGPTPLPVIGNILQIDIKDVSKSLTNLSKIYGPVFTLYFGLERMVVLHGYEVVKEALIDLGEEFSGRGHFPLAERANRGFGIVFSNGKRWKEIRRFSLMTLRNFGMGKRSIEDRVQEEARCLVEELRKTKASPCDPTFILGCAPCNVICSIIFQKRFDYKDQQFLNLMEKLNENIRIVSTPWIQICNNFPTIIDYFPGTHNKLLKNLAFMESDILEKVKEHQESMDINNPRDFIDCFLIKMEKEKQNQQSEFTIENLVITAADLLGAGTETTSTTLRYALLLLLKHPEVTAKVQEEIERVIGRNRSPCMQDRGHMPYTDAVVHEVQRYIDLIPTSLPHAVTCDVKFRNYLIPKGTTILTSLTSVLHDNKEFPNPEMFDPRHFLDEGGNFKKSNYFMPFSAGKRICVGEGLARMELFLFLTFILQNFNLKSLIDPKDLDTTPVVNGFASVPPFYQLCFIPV

Consider `Cc1cccc(CNc2ccnc(-c3ccccc3Cl)n2)c1`, for which the activity change, negative = inhibition in test [1] is -2.43%; in test [3], -3.52%. The Potency is 1.58 µM (active) in test [2]; greater than 46 µM in [5]; greater than 46 µM in [6]; 3.98 µM (active) in [8]; 1.26 µM (active) in test [10]; 28.2 µM (active) in test [14]. Also, in [4], the activity, negative = inhibition was -10.7%. Moreover, the Potency entry in [7], in test [9], in test [11], in [12] and in test [13] was “inactive” each time. The result in [15] was inactive.

With `COc1cccc(Cn2c(=O)c(-c3cc(F)cc(F)c3)nc3cnc(N4CCOCC4)nc32)c1`, the figures for the Potency in test [16], in [5] and in test [6] were greater than 11.4 µM, greater than 9.22 µM and greater than 46 µM, respectively. In addition, the activity change, negative = inhibition in test [3] was 5.53%. Besides, the activity, negative = inhibition in test [4] was 24.5%. Also, the Potency entry in test [7], in [17], in test [11], in [12], in test [13] and in [14] was “inactive” throughout. Further, in test [15], the result was inactive.

For the compound `N#Cc1cccc(-c2ccc3ncnc(N4CCNCC4)c3c2)c1`, the activity change, negative = inhibition was -0.846% in [1] and 6.74% in [3]. Besides, the Potency is 0.631 µM (active) in test [2]; greater than 46 µM in test [5]; greater than 46 µM in test [6]; 12.6 µM (active) in [11]; 22.4 µM (active) in test [12]; 11.2 µM (active) in test [13]. Moreover, the Potency in [14] was 20 µM (active). In addition, in [4], the activity, negative = inhibition is 11.7%. The Potency result in test [7], in test [17] and in [9] was “inactive” throughout. The result in test [15] was inactive.

Regarding `CN(C)c1ncc2nc(-c3ccccc3)c(=O)n(CCc3ccccc3)c2n1`, the Potency in [16] is greater than 11.4 µM; in test [2], 20 µM (active); in [5], greater than 9.22 µM; in test [6], greater than 46 µM; in [18], 0.631 µM (active); in test [19], 3.16 µM (active). In addition, the Potency result in test [17], in test [11], in test [12], in test [13] and in [14] was “inactive” each time. Also, the outcome in [15] was inactive.

As to `COc1ccc(-n2c(=O)c(CCc3ccccc3)nc3cnc(N4CCOCC4)nc32)cc1`, the activity change, negative = inhibition is -17% in test [1] and -7.5% in test [3]. Also, the Potency in test [2] was 15.8 µM (active); in [5] it was greater than 9.22 µM; in test [6], greater than 46 µM. For the same compound, the activity, negative = inhibition in test [4] is -13.2%. Further, the Potency entry in [7], in test [17], in test [9], in test [11], in test [12] and in test [13] was “inactive” each time. The Potency entry in test [14] was “inactive”. For the same compound, in [15], the outcome was inactive.

Regarding `CN(C)c1ncc2nc(-c3cccc(C#N)c3)c(=O)n(C)c2n1`, the Potency in test [16] was greater than 11.4 µM; in test [5] it was greater than 9.22 µM; in test [6], greater than 46 µM. Also, the activity change, negative = inhibition in test [3] is 5.54%. For the same compound, in [4], the activity, negative = inhibition was -1.63%. Also, the Potency entry in test [7], in [17], in test [11], in test [12], in test [13] and in test [14] was “inactive” each time. In addition, in [15], the result was inactive.

Take `COc1ccc(-n2c(=O)c(-c3cc(F)cc(F)c3)nc3cnc(N4CCOCC4)nc32)cc1`: the Potency in test [16] is greater than 11.4 µM; in test [2], 15.8 µM (active); in test [5], greater than 9.22 µM; in test [6], greater than 46 µM; in test [19] it was 1.58 µM (active). For the same compound, the Potency result in test [7], in test [9], in [11], in test [12], in [13] and in test [14] was “inactive” each time. In addition, the result in test [15] was inactive.

(Values after PubChem BioAssay (NCATS).)
